# A number with no mark means an inactive call. Records with an inconclusive call do not appear. The source made the active and inactive calls. Unless noted, calls come from the whole dose curve; as a rule, active = well fitted curve in the direction sought with a large enough effect; inconclusive = small, poorly fitted or top-dose-only effect, or another doubt; inactive = no such curve, though single readings can be large; an effect the other way counts as inactive or inconclusive.
# Key:
# [1] = target: Cytochrome P450 1A2 (Homo sapiens) (UniProt P05177); test: p450-cyp1a2 (AID 410; calls by dose curve; note: potency is the fitted concentration of half-maximal effect;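 for activity change, negative = inhibition: -100% = full effect of reference inhibitor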)
# Sequence of Cytochrome P450 1A2 (Homo sapiens) (P05177 whole entry, looked up): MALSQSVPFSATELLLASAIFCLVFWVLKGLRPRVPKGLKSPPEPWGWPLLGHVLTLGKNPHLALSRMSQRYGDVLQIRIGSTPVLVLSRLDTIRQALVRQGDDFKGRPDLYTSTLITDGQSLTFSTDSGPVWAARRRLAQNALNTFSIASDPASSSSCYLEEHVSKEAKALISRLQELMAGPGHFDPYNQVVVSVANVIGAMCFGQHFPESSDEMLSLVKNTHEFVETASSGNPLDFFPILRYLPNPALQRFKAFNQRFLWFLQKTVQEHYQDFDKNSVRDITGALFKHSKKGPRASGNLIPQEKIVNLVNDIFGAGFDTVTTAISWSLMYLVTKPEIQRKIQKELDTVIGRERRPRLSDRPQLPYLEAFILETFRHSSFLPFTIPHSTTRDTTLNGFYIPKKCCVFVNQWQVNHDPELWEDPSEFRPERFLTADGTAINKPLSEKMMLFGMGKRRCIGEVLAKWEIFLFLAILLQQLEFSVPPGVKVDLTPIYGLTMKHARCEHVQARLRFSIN
# In short: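 Luminescent readout of luciferin formed from Luciferin-ME by human CYP1A2; data normalized against complete inhibition by 57 uM furafylline. Enzyme 20nM, substrate 100uM at Km, 100mM KPO4 buffer, 60 min reaction at room temperature.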
# [2] = NFAT Signaling Pathway (AID 444; active = well fitted curve in either direction with a large enough effect, not every such curve was filed as active;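 note: carbachol stimulus at about its EC50 of 1 µM final; % is set by controls: 0 for no effect and ±100 for the full control effect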); settings: Jurkat NFAT-bla M1, carbachol, beta-lactamase ratio, 5 h; at 17.2 µM (top of the series) unless noted
# In short: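 Jurkat cells with NFAT-driven β-lactamase reporter and co-expressed M1 receptor, stimulated with carbachol (final 1 uM, ~EC50), compound titration, 5 h at 37 °C. CCF4 loaded 1 h at RT; 460/530 nm ratio gave %activity and AC50.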
# [3] = Stat Signaling Pathway (AID 446; active = well fitted curve in either direction with a large enough effect, not every such curve was filed as active;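 note: ME-180 cervical cancer cells given 40 pM IL-6 alongside compound; SIE-controlled beta-lactamase reporter measured as 460/530 nm FRET emission ratio; % is set by controls: 0 for no effect and ±100 for the full control effect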)
# In short: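 Reporter line: ME-180 cervical carcinoma, SIE-beta-lactamase. Treatment: compound with 40 pM IL-6, 5 hrs, 37 C, in low-serum OPTI-MEM with 10 mM HEPES pH 7.3. Detection: 460/530 nm fluorescence.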
# [4] = target: Glucocorticoid receptor (Homo sapiens) (UniProt P04150); test: GR-GFP Redistribution (AID 450;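 active = compounds whose dose series gives a full or clear partial fitted curve of increased nuclear translocation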; note: potency is the fitted concentration of half-maximal effect); settings: U2OS GR-GFP nuclear translocation, laser cytometry, 2 h
# Sequence of Glucocorticoid receptor (Homo sapiens) (P04150 whole entry, looked up): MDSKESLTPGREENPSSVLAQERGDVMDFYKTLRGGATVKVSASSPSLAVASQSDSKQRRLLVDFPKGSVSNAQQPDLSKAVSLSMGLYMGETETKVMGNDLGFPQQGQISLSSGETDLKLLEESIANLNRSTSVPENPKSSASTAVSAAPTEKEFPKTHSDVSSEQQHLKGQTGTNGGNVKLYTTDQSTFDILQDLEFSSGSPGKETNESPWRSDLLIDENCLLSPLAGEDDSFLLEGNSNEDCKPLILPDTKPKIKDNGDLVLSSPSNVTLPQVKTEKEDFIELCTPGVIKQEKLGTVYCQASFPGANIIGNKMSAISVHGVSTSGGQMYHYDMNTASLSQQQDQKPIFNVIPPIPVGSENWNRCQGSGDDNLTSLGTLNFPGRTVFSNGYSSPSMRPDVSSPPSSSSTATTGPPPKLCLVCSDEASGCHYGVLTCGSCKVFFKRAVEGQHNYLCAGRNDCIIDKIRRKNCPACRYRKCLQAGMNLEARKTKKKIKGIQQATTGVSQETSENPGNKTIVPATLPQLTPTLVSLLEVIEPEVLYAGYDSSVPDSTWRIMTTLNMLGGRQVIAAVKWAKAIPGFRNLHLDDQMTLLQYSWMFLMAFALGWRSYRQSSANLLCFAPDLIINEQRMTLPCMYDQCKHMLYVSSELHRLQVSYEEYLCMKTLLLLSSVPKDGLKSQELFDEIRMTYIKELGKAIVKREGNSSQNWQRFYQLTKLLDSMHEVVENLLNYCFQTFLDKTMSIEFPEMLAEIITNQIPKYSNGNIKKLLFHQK
# [5] = target: 3',5'-cyclic-AMP phosphodiesterase 4B (Homo sapiens) (UniProt Q07343); test: qHTS Assay for Inhibitors of PDE-IV (AID 607; active = well fitted activation curve with a large enough effect in the main read-out, with a control signal flat, not every such curve was filed as active; note: % of control where 0% means no effect)
# Sequence of 3',5'-cyclic-AMP phosphodiesterase 4B (Homo sapiens) (Q07343 whole entry, looked up): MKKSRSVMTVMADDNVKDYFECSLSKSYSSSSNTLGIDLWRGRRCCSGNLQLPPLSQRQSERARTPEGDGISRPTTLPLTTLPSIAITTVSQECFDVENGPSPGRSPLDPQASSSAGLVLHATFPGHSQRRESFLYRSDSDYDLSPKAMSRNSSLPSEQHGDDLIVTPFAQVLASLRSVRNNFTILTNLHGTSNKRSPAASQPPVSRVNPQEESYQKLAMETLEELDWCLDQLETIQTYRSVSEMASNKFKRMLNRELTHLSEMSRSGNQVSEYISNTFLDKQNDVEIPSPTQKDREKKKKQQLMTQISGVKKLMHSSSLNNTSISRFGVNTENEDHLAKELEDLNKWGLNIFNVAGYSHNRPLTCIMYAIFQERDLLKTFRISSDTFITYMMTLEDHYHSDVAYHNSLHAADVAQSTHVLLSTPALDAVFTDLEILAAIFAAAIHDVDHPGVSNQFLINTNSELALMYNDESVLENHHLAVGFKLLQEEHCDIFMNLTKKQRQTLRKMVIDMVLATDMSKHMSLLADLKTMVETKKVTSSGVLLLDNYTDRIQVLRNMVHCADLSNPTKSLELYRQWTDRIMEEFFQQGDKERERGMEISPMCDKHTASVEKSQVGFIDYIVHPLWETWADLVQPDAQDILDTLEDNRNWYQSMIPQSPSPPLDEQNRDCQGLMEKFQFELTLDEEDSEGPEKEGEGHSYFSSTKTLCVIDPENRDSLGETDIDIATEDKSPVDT
# In short: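 Cell-based read-out of cAMP via a modified cyclic nucleotide-gated channel and membrane potential dye (535/590 nm) in HEK293 cells expressing PDE4 endogenously. Compounds tested up to 22.9 uM final; 100 uM RO 20-1724 reference.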
# [6] = Confirmation and Secondary Assay for Modulators of Hemoglobin Beta Chain Splicing at IVS2 654 locus (AID 910);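 note: HeLa cells stably carrying EGFP split by mutant beta-globin IVS2-654 intron; % of control where 0% means no effect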
# In short: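 HeLa cells stably expressing EGFP interrupted by β-globin IVS2-654 intron, seeded overnight in Opti-MEM/2% FCS, then treated 2 days at 37 °C. Restored splicing read as total peak GFP intensity per well by laser scanning cytometry (488 nm excitation, 500–520 nm emission); 500 nM antisense PNA as control.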
# [7] = Confirmation and Secondary Assay for Modulators of Hemoglobin Beta Chain Splicing at IVS2 705 locus (AID 930);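 note: HeLa cells stably expressing the EGFP-705 splicing reporter; GFP fluorescence per well restored by corrected splicing of the IVS2-705 intron in EGFP; % of control where 0% means no effect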
# In short: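 HeLa cells stably carrying EGFP interrupted by mutant beta-globin intron 2 (IVS2-705) treated 2 days at 37C with compound; 500 nM antisense PNA as control. Correct splicing read as total peak GFP intensity per well by laser-scanning cytometry.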
# [8] = system: 7G8; test: qHTS profiling for inhibitors of Plasmodium falciparum proliferation (AID 504749); note: nearly all actives have a fitted effect of over 60% in size; note: potency is the fitted concentration of half-maximal effect; settings: P. falciparum in erythrocytes, SYBR Green DNA, 72 h; series mostly up to 12.8 µM
# In short: (§1)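 P. falciparum-infected erythrocytes (0.3% parasitemia, 2.5% hematocrit) incubated with compound 72 h at 37 C, 5% CO2. Parasite DNA detected by SYBR Green after lysis, overnight at room temperature; normalised to 0.29 uM artemisinin and DMSO.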
# [9] = system: DIV14; test: as above; settings: P. falciparum in erythrocytes, SYBR Green DNA, 72 h; series mostly up to 12.8 µM
# In short: as §1
# [10] = system: DIV17; test: as above; settings: P. falciparum in erythrocytes, SYBR Green DNA, 72 h; series mostly up to 12.8 µM
# In short: as §1
# [11] = system: GB4; test: as above; settings: P. falciparum in erythrocytes, SYBR Green DNA, 72 h; series mostly up to 12.8 µM
# In short: as §1
# [12] = system: ICS; test: as above; settings: P. falciparum in erythrocytes, SYBR Green DNA, 72 h; series mostly up to 12.8 µM
# In short: as §1
# [13] = system: W2; test: as above; settings: P. falciparum in erythrocytes, SYBR Green DNA, 72 h; series mostly up to 12.8 µM
# In short: as §1
# [14] = target: Cytochrome P450 2D6 (Homo sapiens) (UniProt P10635); test: qHTS Assay for Inhibitors and Substrates of Cytochrome P450 2D6 (AID 891); note: nearly all actives have a fitted effect of over 60% in size; note: potency is the fitted concentration of half-maximal effect;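 for activity change, negative = inhibition: luciferin methyl ether substrate demethylated by CYP2D6 with NADPH regeneration; % is set by controls: 0 for no effect and ±100 for the full control effect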
# Sequence of Cytochrome P450 2D6 (Homo sapiens) (P10635 whole entry, looked up): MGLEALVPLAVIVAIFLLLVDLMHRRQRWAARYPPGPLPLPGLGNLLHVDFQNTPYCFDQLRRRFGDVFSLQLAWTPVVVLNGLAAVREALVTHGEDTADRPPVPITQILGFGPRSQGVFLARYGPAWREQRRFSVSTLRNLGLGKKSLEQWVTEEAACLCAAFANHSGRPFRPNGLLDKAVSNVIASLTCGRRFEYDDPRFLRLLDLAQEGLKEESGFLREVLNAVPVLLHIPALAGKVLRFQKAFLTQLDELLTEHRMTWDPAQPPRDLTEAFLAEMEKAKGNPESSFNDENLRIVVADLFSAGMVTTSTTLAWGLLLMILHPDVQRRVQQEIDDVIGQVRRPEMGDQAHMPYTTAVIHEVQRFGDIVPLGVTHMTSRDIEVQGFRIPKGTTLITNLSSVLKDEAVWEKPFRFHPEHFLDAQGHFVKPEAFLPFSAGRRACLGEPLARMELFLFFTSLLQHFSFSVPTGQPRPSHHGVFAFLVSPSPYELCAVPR
# In short: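 Human CYP2D6 (5 nM) with 30 uM Luciferin-ME EGE (at Km) in 100 mM KPO4, compound preincubated 10 min, then NADPH regeneration system for 60 min at room temperature. Luciferin read by luminescence; normalized to 1.43 uM quinidine.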
# [15] = S16 Schwann cell PMP22 intronic element beta-lactamase assay (AID 624044; calls by dose curve;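 note: 0% = DMSO and -100% = potassium clavulanate positive control; nearly all actives have a fitted effect of over 15% in size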)
# In short: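 Rat S16 Schwann cells with beta-Lac driven by a PMP22 intronic element, compound-treated 24 h at 37 °C. LiveBLAzer FRET B/G read: 460 nm normalized to potassium clavulanate vs DMSO; 535 nm FRET as viability; concentration-effect curves classified.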
# [16] = system: CP215; test: qHTS profiling for inhibitors of Plasmodium falciparum proliferation (AID 504749); note: nearly all actives have a fitted effect of over 60% in size; note: potency is the fitted concentration of half-maximal effect; settings: P. falciparum in erythrocytes, SYBR Green DNA, 72 h; series mostly up to 12.8 µM
# In short: as §1
# [17] = system: DFO2036; test: as above; settings: P. falciparum in erythrocytes, SYBR Green DNA, 72 h; series mostly up to 12.8 µM
# In short: as §1
# [18] = target: Cytochrome P450 3A4 (Homo sapiens) (UniProt P08684); test: qHTS Assay for Activators of Cytochrome P450 3A4 (AID 885); note: nearly all actives have a fitted effect of over 65% in size
# Sequence of Cytochrome P450 3A4 (Homo sapiens) (P08684 whole entry, looked up): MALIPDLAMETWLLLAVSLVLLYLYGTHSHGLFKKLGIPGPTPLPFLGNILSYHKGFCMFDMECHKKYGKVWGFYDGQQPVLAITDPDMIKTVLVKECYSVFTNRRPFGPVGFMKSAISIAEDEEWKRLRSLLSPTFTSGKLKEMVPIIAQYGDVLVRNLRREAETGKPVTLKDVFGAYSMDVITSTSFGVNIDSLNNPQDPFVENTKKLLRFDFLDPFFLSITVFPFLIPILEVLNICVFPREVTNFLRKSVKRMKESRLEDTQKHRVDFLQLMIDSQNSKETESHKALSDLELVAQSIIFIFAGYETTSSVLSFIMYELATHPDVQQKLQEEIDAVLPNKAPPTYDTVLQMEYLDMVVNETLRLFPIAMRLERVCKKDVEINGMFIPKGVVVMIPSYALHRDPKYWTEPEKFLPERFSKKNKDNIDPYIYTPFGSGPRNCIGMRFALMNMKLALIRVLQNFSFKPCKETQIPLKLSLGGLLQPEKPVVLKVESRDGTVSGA
# In short: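 Signal was normalized against complete inhibition by 57 uM ketoconazole. The reaction used 20nM CYP3A4 with 25uM Luciferin-PPXE, 10-min compound preincubation and a 60-min NADPH-supported step at RT.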
# [19] = target: Cytochrome P450 3A4 (Homo sapiens) (UniProt P08684); test: qHTS Assay for Inhibitors and Substrates of Cytochrome P450 3A4 (AID 884); note: potency is the fitted concentration of half-maximal effect; nearly all actives have a fitted effect of over 50% in size
# In short: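 20 nM human CYP3A4 with 25 uM Luciferin-PPXE (at KM) in 200 mM KPO4, preincubated 10 min with compound; NADPH regeneration started a 60 min RT reaction. Luciferin detected by luminescence, normalized to 57 uM ketoconazole as full inhibition.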
# [20] = target: DNA dC->dU-editing enzyme APOBEC-3G (Homo sapiens) (UniProt Q9HC16); test: qHTS for inhibitors of Vif-A3G interactions: Validation (AID 588379); note: 0% is about no effect
# Sequence of DNA dC->dU-editing enzyme APOBEC-3G (Homo sapiens) (Q9HC16 whole entry, looked up): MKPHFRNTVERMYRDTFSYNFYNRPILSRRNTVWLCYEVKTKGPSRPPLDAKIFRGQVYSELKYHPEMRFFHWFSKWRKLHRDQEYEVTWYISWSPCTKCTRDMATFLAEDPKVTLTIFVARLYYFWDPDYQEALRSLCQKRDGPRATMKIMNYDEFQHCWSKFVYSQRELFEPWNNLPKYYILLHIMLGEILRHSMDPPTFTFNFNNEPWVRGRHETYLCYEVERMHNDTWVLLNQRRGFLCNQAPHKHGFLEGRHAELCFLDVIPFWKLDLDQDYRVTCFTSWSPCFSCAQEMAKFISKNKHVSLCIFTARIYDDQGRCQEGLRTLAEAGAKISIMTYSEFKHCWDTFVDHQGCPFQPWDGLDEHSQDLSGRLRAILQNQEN
# In short: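 HeLa cells stably expressing Vif and A3G-eYFP, 700 cells/well, incubated overnight at 37 deg C, then exposed to compound overnight at 37 deg C. Inhibition of Vif-mediated degradation read as increased yellow fluorescence (Ex 488/Em 500-530) by laser-scanning cytometry.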
compound,measurement,setting,value
CO/N=C(\C(=O)N[C@@H]1C(=O)N2C(C(=O)O)=C(COC(N)=O)CS[C@@H]12)c1ccco1,Potency,[1],inactive
same,"activity change, negative = inhibition",[2],6.11%
same,outcome,[3],inactive
same,Potency,[4],> 20.6 µM
same,outcome,[5],inactive
FC(F)(F)c1ccccc1-c1ccc2ncnc(NC3CCNCC3)c2c1,Potency,[1],20 µM (active)
same,"activity change, negative = inhibition",[2],2.61% [at 7.69 µM]
same,outcome,[3],inactive
same,outcome,[5],inactive
same,Potency,[6],inactive
same,Potency,[7],inactive
CCOC(=O)Oc1c(OC)cc(C(=O)O[C@H]2C[C@H]3CN4CCc5c([nH]c6cc(OC)ccc56)[C@@H]4C[C@H]3[C@@H](C(=O)OC)[C@@H]2OC)cc1OC,Potency,[1],inactive
same,"activity change, negative = inhibition",[2],-2.78%
same,outcome,[3],inactive
same,outcome,[5],inactive
same,Potency,[8],2.51 µM (active)
same,Potency,[9],5.73 µM (active)
same,Potency,[10],5.73 µM (active)
same,Potency,[11],6.42 µM (active)
same,Potency,[12],2.82 µM (active)
same,Potency,[13],2.56 µM (active)
CN(C/C=C\c1ccccc1)Cc1cccc2ccccc12,Potency,[1],2 µM (active)
same,outcome,[3],inactive
same,Potency,[4],> 20.6 µM
same,Potency,[14],0.251 µM (active)
same,Potency,[15],inactive
same,Potency,[16],inactive
same,Potency,[17],inactive
same,Potency,[9],inactive
same,Potency,[10],inactive
same,Potency,[12],11.2 µM (active)
C=Cc1c(C)c2cc3nc(cc4[nH]c(cc5nc(cc1[nH]2)C(C)=C5CCC(=O)O)c(CCC(=O)OC)c4C)[C@@]1(C)C3=CC=C(C(=O)OC)[C@H]1C(=O)OC (tested in a mixture with another compound),Potency,[1],3.98 µM (active)
same,Potency,[4],> 20.6 µM
same,outcome,[5],inactive
same,Potency,[18],inactive
same,Potency,[15],inactive
same,Potency,[8],0.355 µM (active)
same,Potency,[17],11.2 µM (active)
same,Potency,[9],8.49 µM (active)
same,Potency,[10],7.57 µM (active)
same,Potency,[11],12 µM (active)
same,Potency,[12],0.501 µM (active)
same,Potency,[13],1.69 µM (active)
Cc1onc(-c2c(F)cccc2Cl)c1C(=O)N[C@H]1C(=O)N2[C@H]1SC(C)(C)[C@H]2C(=O)O,Potency,[1],inactive
same,"activity change, negative = inhibition",[2],-12.5%
same,outcome,[3],inactive
same,outcome,[5],inactive
O=c1cc(-c2cccc(O)c2)oc2cc(O)ccc12,Potency,[1],5.01 µM (active)
same,Potency,[4],> 46 µM
same,outcome,[5],inactive
same,Potency,[19],12.6 µM (active)
same,Potency,[18],inactive
same,Potency,[14],inactive
same,outcome,[20],inactive
C=C(C)[C@H]1CC[C@]2(C(=O)O)CC[C@]3(C)[C@@H](CC[C@H]4[C@@]5(C)CC[C@@H](O)C(C)(C)[C@@H]5CC[C@@]43C)[C@H]12,Potency,[1],inactive
same,"activity change, negative = inhibition",[2],-3.55%
same,Potency,[4],> 20.6 µM
O[C@@](CCN1CCCCC1)(c1ccccc1)[C@@H]1C[C@H]2C=C[C@@H]1C2,Potency,[1],inactive
same,outcome,[3],inactive
same,Potency,[4],> 20.6 µM
same,Potency,[14],2 µM (active)

# From PubChem BioAssay (NCATS)
